This passage reports enrichment ratio results from a collection of fitness landscapes (doi:10.1126/science.1257360).

Over roughly 140,000 sequences, “enrichment ratio after two sorts for PhoP signalling” has its median near 0; the highest 2% begin near 11. This is one part of a sample in which the highest values are shown more often than they occur.

B1: PhoQ; a variant is named by its letters at X, in order, P23837 (parent)
chain: MKKLLRLFFPLSLRVRFLLATAAVVLVLSLAYGMVALIGYSVSFDKTTFRLLRGESNLFYTLAKWENNKLHVELPENIDKQSPTMTLIYDENGQLLWAQRDVPWLMKMIQPDWLKSNGFHEIEADVNDTSLLLSGDHSIQQQLQEVREDDDDAEMTHSVAVNVYPATSRMPKLTIVVVDTIPVELKSSYMVWSWFIYVLSANLLLVIPLLWVAAWWSLRPIEALAKEVRELEEHNRELLNPATTRELTSLVRNLNRLLKSERERYDKYRTTLTDLTHSLKTPLXXLQXXLRSLRSEKMSVSDAEPVMLEQISRISQQIGYYLHRASMRGGTLLSRELHPVAPLLDNLTSALNKVYQRKGVNISLDISPEISFVGEQNDFVEVMGNVLDNACKYCLEFVEISARQTDEHLYIVVEDDGPGIPLSKREVIFDRGQRVDTLRPGQGVGLAVAREITEQYEGKIVAGESMLGGARMEVIFGRQHSAPKDE

This test covers variants of B1. Kind of test: enrichment ratio after two sorts for PhoP signalling (ratio (wild type AVST 3.29)); higher = more functional. As to conditions: with PhoP (E. coli).
As to RFAS, the enrichment ratio was at most 0.25. For the variant LNVE, the enrichment ratio was at most 0.25.

With GWCA, the enrichment ratio was at most 0.25. Turning to ACRC, the enrichment ratio is at most 0.25. For the variant RCNS, the enrichment ratio was at most 0.25. With FSFI the figure was 0.694.

Turning to IGKY, the enrichment ratio is at most 0.25.

In the case of SSNS, the enrichment ratio worked out at 0.835. The figure for TCCN is 17.6. For MECN, the enrichment ratio came out at 12.6. As to FEWI, the enrichment ratio was at most 0.25. On to QECN, for which the enrichment ratio is 9.04. FELN: the enrichment ratio amounted to 13.7.

Take DCCN: the enrichment ratio is at most 0.25. With FELA the figure was 2.53. The figure for NECN is at most 0.25. The figure for VECN is at most 0.25; for MPYN it is at most 0.25. DKHY: the enrichment ratio was at most 0.25.

Consider CHTM, for which the enrichment ratio was at most 0.25. In the case of NPDP, the enrichment ratio is at most 0.25. As to DDIR, the enrichment ratio was at most 0.25. Consider KAWL, for which the enrichment ratio was at most 0.25. For NAWL, the enrichment ratio is at most 0.25. As for QAWM, the enrichment ratio is 10.8.

As to QAWL, the enrichment ratio is 19.9.

As for QAWS, the enrichment ratio is 18.4.

Consider QAWI, for which the enrichment ratio was at most 0.25. For NGDG, the enrichment ratio is at most 0.25. With NCII the figure was at most 0.25; with YKNN, at most 0.25. On to GHVH, for which the enrichment ratio is at most 0.25. With HGGE the figure was at most 0.25. Consider LYYP, for which the enrichment ratio was at most 0.25.

With LFEG, the enrichment ratio was at most 0.25. Regarding SQSY, the enrichment ratio worked out at 8.96.

As for SRSY, the enrichment ratio is at most 0.25. The figure for GESY is 12.8; for STSY it is 11.6; for GVSY it is at most 0.25.

Consider TESY, for which the enrichment ratio stood at 23.2.

For the variant YTSY, the enrichment ratio was at most 0.25. With SESY the figure was 25.4; with GEEY, at most 0.25; with KQSY, at most 0.25. With NESY, the enrichment ratio is at most 0.25. For QESY, the enrichment ratio is at most 0.25. In the case of HTRW, the enrichment ratio was at most 0.25.

In the case of TYTW, the enrichment ratio is at most 0.25.

With RVSE, the enrichment ratio was at most 0.25. In the case of PWWY, the enrichment ratio is at most 0.25. Regarding GELC, the enrichment ratio came out at 8.26. On to IGYI, for which the enrichment ratio was at most 0.25. With YYAS the figure was at most 0.25. With SPSY the figure was at most 0.25; with MKSY, at most 0.25; with SMSY, 11.4. Consider SDSY, for which the enrichment ratio is at most 0.25. Regarding MMSY, the enrichment ratio is 2.46. With SNSY, the enrichment ratio is 12.8. Turning to KYSY, the enrichment ratio is at most 0.25.

For MESY, the enrichment ratio came to 14.8. NMSY: the enrichment ratio is at most 0.25.

As for HYIP, the enrichment ratio is at most 0.25. Turning to DCSH, the enrichment ratio was at most 0.25.

Take FCML: the enrichment ratio stood at 21.1. On to YCNL, for which the enrichment ratio is at most 0.25.

Regarding TYML, the enrichment ratio turned out to be 0.784. KCML: the enrichment ratio is at most 0.25. The figure for FTML is 12. The figure for FPML is at most 0.25; for YTML it is 5.16; for YYML it is at most 0.25. The figure for VCML is 10; for YCML it is 12.7. In the case of QPML, the enrichment ratio is at most 0.25. Consider TCML, for which the enrichment ratio was found to be 16.7. As for ILLC, the enrichment ratio was at most 0.25. On to TKRF, for which the enrichment ratio is at most 0.25. For EMVN, the enrichment ratio is at most 0.25. Take VCYH: the enrichment ratio is at most 0.25. HYMK: the enrichment ratio was at most 0.25.

Take KEFY: the enrichment ratio is at most 0.25. The figure for LSFV is 5.15. As to SLYE, the enrichment ratio was at most 0.25. With FVML, the enrichment ratio was 13.2. For the variant TVML, the enrichment ratio amounted to 1.47. As for NVML, the enrichment ratio is at most 0.25. With EIFI, the enrichment ratio was at most 0.25. As for NLQN, the enrichment ratio is at most 0.25.

For the variant IMRF, the enrichment ratio was at most 0.25. The figure for TCKR is at most 0.25. In the case of TECR, the enrichment ratio amounted to 16.3. As to TCCR, the enrichment ratio came out at 13.1. On to VECR, for which the enrichment ratio is at most 0.25. As for CDCR, the enrichment ratio is at most 0.25. For TEKR, the enrichment ratio is at most 0.25. Regarding QFGW, the enrichment ratio is at most 0.25. For the variant KPGY, the enrichment ratio is at most 0.25. On to KAWY, for which the enrichment ratio is at most 0.25. Consider VNCT, for which the enrichment ratio was determined as 1.24. As for MEFD, the enrichment ratio is at most 0.25. The figure for AICH is 15.1. With NQCH the figure was at most 0.25; with AQTH, at most 0.25. Regarding TGCH, the enrichment ratio came out at 10.6. The figure for AGCH is 11.6; for RGCH it is at most 0.25. Consider AQCH, for which the enrichment ratio stood at 32.7. Turning to WICH, the enrichment ratio is at most 0.25. AHCH: the enrichment ratio came to 2.08.

For MICD, the enrichment ratio is at most 0.25. For the variant EHIV, the enrichment ratio is at most 0.25. With FHVI the figure was at most 0.25; with GTWL, at most 0.25; with IFFD, at most 0.25. Turning to KVLP, the enrichment ratio was at most 0.25. The figure for LFKL is at most 0.25; for SILI it is 4.12; for ATLS it is 10.6. For KYLI, the enrichment ratio is at most 0.25. With QPLI the figure was at most 0.25. Consider SQLI, for which the enrichment ratio was 11.8. In the case of ATLI, the enrichment ratio stood at 15.7. The figure for STLI is 12.4.

As for ATLT, the enrichment ratio is 10.2. Turning to SPLI, the enrichment ratio is at most 0.25. As to FTLI, the enrichment ratio came out at 10.3. DPLI: the enrichment ratio is at most 0.25. YTLI: the enrichment ratio stood at 12.8. On to SDYI, for which the enrichment ratio was at most 0.25.

CPPL: the enrichment ratio is at most 0.25.

Take LICH: the enrichment ratio was at most 0.25. Turning to GFMC, the enrichment ratio is at most 0.25. Consider RVDS, for which the enrichment ratio is at most 0.25. For INFA, the enrichment ratio is at most 0.25. With TVQC the figure was 4.14; with FEAI, at most 0.25; with LSQY, at most 0.25. As for YALI, the enrichment ratio is 13.3. With GYLI the figure was 0.357.

For the variant KALI, the enrichment ratio is at most 0.25. In the case of IILI, the enrichment ratio was at most 0.25. With GALA, the enrichment ratio is 2.12. Take ITLI: the enrichment ratio was determined as 8.76. Regarding GALI, the enrichment ratio came to 14.1. In the case of NALI, the enrichment ratio came to 4.49. As to GTLI, the enrichment ratio is 15.8.

As to SALI, the enrichment ratio came out at 12.2. The figure for GALS is 5.05; for KQLI it is at most 0.25. As for ERQV, the enrichment ratio is at most 0.25. With LRKP the figure was at most 0.25. With KPPH the figure was at most 0.25; with TPRP, at most 0.25; with FDPD, at most 0.25. As to PKVE, the enrichment ratio was at most 0.25. With RSAQ, the enrichment ratio was at most 0.25. Consider CTLI, for which the enrichment ratio was at most 0.25.

With HFLI, the enrichment ratio is at most 0.25. Consider HALA, for which the enrichment ratio was at most 0.25. For the variant LTLI, the enrichment ratio turned out to be 0.384. For the variant TTLI, the enrichment ratio amounted to 12.4.

Turning to HALI, the enrichment ratio was 12.2. As for LMQH, the enrichment ratio is at most 0.25. As to KFYQ, the enrichment ratio was at most 0.25. On to CSGS, for which the enrichment ratio is at most 0.25. For WWST, the enrichment ratio was at most 0.25. For FRNI, the enrichment ratio was at most 0.25. In the case of PVQQ, the enrichment ratio was at most 0.25. On to TVQV, for which the enrichment ratio was 12.7. The figure for TVQQ is 12.6; for TVQK it is 15.5; for TVQN it is 12.1. With SPQN, the enrichment ratio is at most 0.25.

For the variant NVQK, the enrichment ratio was at most 0.25. For PVQV, the enrichment ratio is at most 0.25. Consider SPQV, for which the enrichment ratio is at most 0.25. Turning to FVQK, the enrichment ratio is at most 0.25.

As to SPQQ, the enrichment ratio is at most 0.25.

Consider TVEN, for which the enrichment ratio was at most 0.25. Turning to DRLY, the enrichment ratio was at most 0.25. Consider RFEM, for which the enrichment ratio was at most 0.25. RQMN: the enrichment ratio was at most 0.25. In the case of HNHV, the enrichment ratio was at most 0.25.

For the variant THPW, the enrichment ratio was at most 0.25. With LWEP the figure was at most 0.25; with VYIW, at most 0.25; with GCNG, at most 0.25. Consider ANGD, for which the enrichment ratio was at most 0.25.

As for ANGM, the enrichment ratio is 21.9.

As for ARVA, the enrichment ratio was at most 0.25. With ARVM the figure was 14.7; with ANGP, at most 0.25; with ANDM, at most 0.25. Take ANVM: the enrichment ratio amounted to 14.9. As to ANDS, the enrichment ratio was at most 0.25. AHGH: the enrichment ratio is at most 0.25. For the variant ARGM, the enrichment ratio was at most 0.25.

For ANGR, the enrichment ratio is at most 0.25. Turning to ANGH, the enrichment ratio came out at 11.6.
